CYP2C9 inh: blockers of cytochrome P450 2C9 activity – biochemical, luminescence, ADME assay, primary screen; P11712; CYP2C9 Supersomes, luciferin-H conversion; inhibition, % at 5 µM; 96,000 tested, 20% active;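 active means blocking of liver enzyme CYP2C9 beyond about 50% at 5 µM, limit read from the data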
CYP2C9 act: human CYP2C9 activators, primary screen, biochemical, luminescence; recombinant CYP2C9, luciferin-H conversion; active compounds read high; factor 1 = untreated enzyme, 0 = blocked; activation factor at 5 µM; 96,000 tested, 1.4% active;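 active means activation factor of 2 or more for CYP2C9 at a 5 µM dose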;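 further: 0 = sulfaphenazole-blocked wells and 1 = vehicle-only wells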
CYP2C19 inh: blockers of cytochrome P450 2C19 activity – biochemical, luminescence, ADME assay, primary screen. 96,000 tested, 21% active. inhibition, % at 5 µM. P33261. CYP2C19 Supersomes, luciferin-H EGE luminescence, 30 min;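 active means CYP2C19 inhibition above a set limit at 5 µM in the primary screen, cut at about 50% in these data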;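 further: plate controls were negative control wells for no effect and 2.5 mM tranylcypromine positive control for full effect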
CYP2C19 act: human CYP2C19 activators, primary screen, biochemical, luminescence; recombinant CYP2C19, luciferin-H EGE luminescence; active compounds read high; 0 = fully inhibited enzyme, 1 = untreated enzyme; activation factor at 5 µM; 96,000 tested, under 10 active; AID 1025, 2008;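 active means activation factor of at least 2 at 5 µM in the primary screen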;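 further: 0 = wells with 2.5 mM tranylcypromine and 1 = vehicle-only wells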
Cav3 T inh: Cav3.2 calcium influx blockers – cell-based, Fluo-4 calcium fluorescence, FDSS, MLSMR library, primary screen | 100,000 tested, 4% active | B-score at 10 µM | AID 449739, 2010 | Voltage-dependent T-type calcium channel subunit alpha-1H (Homo sapiens), O95180 | Cav3.2-expressing cells; active compounds read low;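 active means single-dose well whose peak fluorescence ratio is a statistical outlier from its plate by either plate-standardised score or position-corrected B-score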
* = called active by the depositor; . = no result shown. Compounds with a hit are over-represented: about 27% of the library has one in this group of screens.

SMILES	CYP2C9 inh	CYP2C9 act	CYP2C19 inh	CYP2C19 act	Cav3 T inh
C=C(C)COc1ccc(-c2[nH]ncc2Oc2ccccc2OC)c(O)c1	84.7*	0.2	61.1*	0.4	-1.22
CC1(C(=O)N2CC3(CC(c4cccc([N+](=O)[O-])c4)=NO3)C[C@H]2C(=O)NCC(N)=O)CC1 (some centres not stated)	-15.0	1.1	4.8	1	-0.147
CCNC(=O)NC(=O)C(C)Sc1nnc(COc2ccccc2Cl)o1 (configuration not stated)	27.0	0.7	46.9	0.5	-1.38
C#CCNC(=O)C1=C[C@H](c2cn(C(C)=O)c3ccccc23)[C@@H](CCCO)[C@H](OCC)O1	.	.	.	.	-0.0399
c1ccc(CSc2n[nH]c(-c3ccco3)n2)cc1	17.3	0.8	60.8*	0.4	-0.102
O=C1CCCC2=C1C(c1ccc(OS(=O)(=O)c3ccc(Cl)cc3)cc1)C1=C(CCCC1=O)O2	-17.4	1.2	-10.5	1.1	0.485
Cc1ccc(-n2nnnc2SCCNS(=O)(=O)c2ccccc2)cc1C	-95.5	2*	74.6*	0.3	-3.38
Cc1cc(C)nc(NS(=O)(=O)c2ccc(NC(=S)NC(=O)C(C)(C)C)cc2)n1	21.2	0.8	-2.9	1	1.03
Cc1cc(C)cc(OCC(=O)Nc2nonc2NC(=O)COc2cc(C)cc(C)c2)c1	63.8*	0.4	42.5	0.6	0.0495
CCOC(=O)N1CCN(S(=O)(=O)c2cc(C)c(C)cc2C)CC1	.	.	.	.	-0.00286
COc1cccc(OC)c1C(=O)N1CCN(S(=O)(=O)c2ccc(C)cc2)CC1	35.3	0.6	10.7	0.9	0.712
CN(C(=O)CSc1nnc2ccccn12)C1CCS(=O)(=O)C1 (configuration not stated)	-33.6	1.3	0.8	1	-0.0409
CC(SC1=NCCS1)C(=O)Nc1nnc(-c2ccc(Br)cc2)s1 (configuration not stated)	56.7*	0.4	-18.3	1.2	-2.96
CSc1nnc(-c2sc3cc(C(F)(F)F)cnc3c2-c2ccccc2)n1C	71.2*	0.3	25.3	0.7	2.06
CCOc1ccc(N/C=C/C(=O)c2ccc(OC)cc2)c([N+](=O)[O-])c1	-200.5	3*	26.4	0.7	-2.43
CC(=O)Nc1ccccc1-c1nc2ccc(C(=O)N3CCN(c4cc(C)ccc4C)CC3)cc2[nH]c1=O	99.1*	0	69.5*	0.3	-3.66*
COc1ccc(-c2nnn(CC(=O)N(Cc3cccs3)C(C)C(=O)NCCC(C)C)n2)cc1OC (configuration not stated)	30.8	0.7	33.8	0.7	-2.51
O=C(c1ccco1)N1CCN(C(=O)N2c3ccccc3Sc3ccccc32)CC1	-3.0	1	31.9	0.7	-2.41
CCOC(=O)C1=C(C)NC(=O)NC1c1ccc(OCC(=O)N2CCCCC2)cc1 (configuration not stated)	21.4	0.8	4.9	1	0.467
COC(=O)Cc1ccc2c3ccccc3n(C)c2c1	4.1	1	71.4*	0.3	-0.579
CCCCc1nc2ccccc2c(=O)n1NC(=O)c1c(O)c2c(n(CC(C)C)c1=O)CCCC2	60.3*	0.4	15.1	0.8	-9.9*
CCCCCC(=O)N/N=C(\C)c1ccccn1	8.9	0.9	57.1*	0.4	0.964
Cc1cc(=O)[nH]c(-c2ccccc2)n1	5.1	0.9	2.0	1	0.571
CCC(=O)OC1CSc2nc3ccccc3n2C1 (configuration not stated)	17.0	0.8	39.7	0.6	-0.605
Cc1cccc(-c2nc(CSCC(=O)NCc3cccs3)c(C)o2)c1	26.1	0.7	31.1	0.7	-3.41
SMILES	CYP2C9 inh	CYP2C9 act	CYP2C19 inh	CYP2C19 act	Cav3 T inh
Cc1noc(C)c1S(=O)(=O)N(CC(=O)N1CCCCCC1)c1ccc(C(C)C)cc1	76.9*	0.2	71.5*	0.3	-4.1*
O=C(Cn1nc(Cc2cccnc2)c2ccccc2c1=O)NCc1ccc2c(c1)OCO2	88.6*	0.1	56.5*	0.4	0.0206
COC(=O)c1ccc(Cc2ccc(C(=O)OC)o2)o1	6.3	0.9	19.8	0.8	0.0268
Cc1cc(NC(=O)CN2CCN(c3ncccn3)CC2)no1	1.1	1	-9.5	1.1	-0.335
CC(c1nnc(SCC(=O)Nc2ccc3[nH]c(=O)[nH]c3c2)n1Cc1ccccc1)N(C)C (configuration not stated)	-7.6	1.1	-8.9	1.1	0.987
CC(c1cccnc1)N(C(=O)Nc1ccccc1)C1CCCCC1 (configuration not stated)	10.7	0.9	10.9	0.9	0.146
O=C(O)CCC(=O)CCC(=O)c1ccccc1	-1.8	1	3.7	1	-0.0725
COCCn1c(SCC(=O)Nc2sc(C)c(C)c2C#N)nnc1-c1ccc(OC)cc1	54.3*	0.5	43.7	0.6	-0.518
Cc1cccc(N2CCN(C(=O)C3CCN(S(=O)(=O)c4cccc5nsnc45)CC3)CC2C)c1 (configuration not stated)	16.7	0.8	33.6	0.7	-3.36*
Cc1ccc(SCCC(=O)NCc2ccco2)cc1	69.2*	0.3	37.7	0.6	-1.49
Clc1ccc(OCc2nnc3n2N=C(c2ccc4c(c2)OCCO4)CS3)c(Cl)c1	97.1*	0	74.5*	0.3	-3.33
Cc1ccccc1NC(=O)c1ccc(-c2ccc(Cl)cc2Cl)o1	49.1	0.5	33.4	0.7	-7.49*
CCOC(=O)COc1ccc(S(=O)(=O)N2CCc3ccccc3C2)cc1	-49.2	1.5	55.9*	0.4	-0.584
Cn1cc(Cl)c(C(=O)NC2CCCCCC2)n1	-34.0	1.3	67.4*	0.3	0.992
Cc1cc(C)n(-c2ccc(C(=O)Nc3cc(C(F)(F)F)ccc3N3CCOCC3)cc2)n1	12.1	0.9	6.0	0.9	0.00733
COC(=O)CN(c1ccc(C)c(Cl)c1)S(C)(=O)=O	-8.9	1.1	54.5*	0.5	0.121
Cc1ccccc1NC(NC(=O)c1cccs1)C(Cl)(Cl)Cl (configuration not stated)	96.4*	0	99.2*	0	-5.88*
Cc1cccc(NC(=O)NC(C)C(c2cccs2)N2CCOCC2)c1 (configuration not stated)	44.5	0.6	82.6*	0.2	2.32
CC(C)(C)c1ccc(S(=O)(=O)N2CC(=O)Nc3ccccc32)cc1	10.0	0.9	81.9*	0.2	0.0653
CCOC(=O)c1oc2cccc(O)c2c1CN(Cc1ccccc1)C(C)=O	25.2	0.7	66.9*	0.3	-0.756
CCCC1=C(C(=O)OCC)C(c2ccc(F)cc2)n2ncnc2N1 (configuration not stated)	75.5*	0.2	54.8*	0.5	0.535
Cc1ccc(/C=c2\sc3n(c2=O)CN(c2ccc(Br)cc2)CN=3)o1	62.0*	0.4	33.5	0.7	0.379
COc1ccc(OC)c2sc(NC(=O)C(C)C)nc12	69.8*	0.3	45.7	0.5	-1.18
